Measurements from the supplement of paper PMC7156485.

test system: TDF; assay: H1.0 immunofluorescence intensity relative to DMSO (% of DMSO); higher = stronger H1.0 induction, active = 120 or more; conditions: concentration: 10 µM; 24 h
Method in brief: (§1)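 HCC1569 and TDF cells were seeded at 800 per well in 384-well plates in RPMI with 10% FBS and treated with compounds at 10 µM for 24 h at 37 °C, in triplicate. After fixation in 3.7% formaldehyde, cells were stained with a rabbit anti-H1.0 antibody, an AlexaFluor 647 secondary and DAPI, and six fields per well were imaged at ×10. H1.0 nuclear intensity or cell number is given as percent of the plate control, using the median of replicates, with HCC1569 values smoothed for positional effects.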
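Further: TDF is a line of transformed human dermal fibroblasts of mesenchymal origin.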

H1.0 immunofluorescence intensity, active:
CC(C)n1c(C=CC(O)CC(O)CC(=O)O)c(-c2ccc(F)cc2)c2ccccc21 (configuration not stated) [Fluvastatin] 148, Cn1c(=O)c(-c2c(Cl)cccc2Cl)cc2cnc(Nc3ccc(N4CCOCC4)cc3)nc21 154

H1.0 immunofluorescence intensity, inactive:
CN1C(C)(C)CCCC1(C)C.O=C(O)C(O)C(O)C(=O)O [Pempidine tartrate] 99.5, CC#N.Nc1nc(Nc2ccc(S(N)(=O)=O)cc2)nn1C(=O)c1c(F)cccc1F [Aurora Kinase/Cdk Inhibitor] 98.1, COC(=O)CCc1ccc(OCC(O)CNC(C)C)cc1 (configuration not stated) [Esmolol] 101, O=C(O)/C=C/c1ccc(O)c(O)c1 [Caffeic acid] 94.5, OCc1cc(C(O)CNCCCCCCOCCCCc2ccccc2)ccc1O (configuration not stated) [Salmeterol] 110, O=C1CCC(N2C(=O)c3ccccc3C2=O)C(=O)N1 (racemic) 99.5, COc1cccc(/C=N/CC/N=C/c2cccc(OC)c2[O-])c1[O-].[Cl-].[Mn+2] 99.4, CC(C)CC(NC(=O)C(O)C(N)Cc1ccccc1)C(=O)O.Cl (configuration not stated) [Bestatin hydrochloride] 96.3, OCC1OC(Oc2ccc(O)cc2)C(O)C(O)C1O (configuration not stated) [Arbutin] 102, CC[N+](C)(C)Cc1ccccc1Br.Cc1ccc(S(=O)(=O)[O-])cc1 [Bretylium tosylate] 105, CCNC(=O)C1OC(n2cnc3c(NCc4ccccc4)ncnc32)C(O)C1O (configuration not stated) [N6-Benzyl-5'-N-ethylcarboxamidoadenosine] 103, Cl.NC(N)=NC(=O)Cc1c(Cl)cccc1Cl [Guanfacine.HCl] 102, CCCn1c(=O)c2[nH]c(-c3ccc(OCC(=O)NCCN)cc3)nc2n(CCC)c1=O [Xanthine amine congener] 98, CCCCCC=CCC=CCC=CCC=CCCCCCC(=O)O [Adrenic acid (22:4 n-6)] 108, CCCCCCCCCCCC=CC(C)(C)C=CCCCC(=O)O [7,7-Dimethyl-(5Z,8Z)-eicosadienoic acid] 91.9, CCN(CC)C(=O)C(C#N)=Cc1cc(O)c(O)c([N+](=O)[O-])c1 [Entacapone] 95.3, NC(=O)c1ncn(C2OC(CO)C(O)C2O)c1O (configuration not stated) [Mizoribine] 91.2, CCCCCC=CCC=CCCCCCCCC(=O)NCC(=O)O [N-Linoleoylglycine] 96.8, CCOc1cc2ncnc(Nc3cccc(Br)c3)c2cc1OCC [Compound 56] 92.6, OC1c2ccccc2N=C2CCCN21 (configuration not stated) [Peganole] 95.3, O=C(CCCN1CCC(O)(c2cccc(C(F)(F)F)c2)CC1)c1ccc(F)cc1 [Trifluperidol] 97.3, Cc1nc2cc3nc(-c4cccs4)cnc3cc2n1C 102, O=C([O-])C=CC(O)c1ccc(Cl)cc1.[Na+] (configuration not stated) 95.7, CCCCCCCCCC(=O)NC(CN1CCOCC1)C(O)c1ccccc1 (racemic) 96.7, CC12C=CC(=O)C=C1CCC1C2C(=O)CC2(C)C1CCC2(O)C(=O)CO (configuration not stated) [Prednisone] 86.2, O=C1NC(=O)C(=Cc2ccc3c(c2)OC(F)(F)O3)S1 [PI 3-KbInhibitor II] 103, CCCCN1CCCC[C@H]1C(=O)Nc1c(C)cccc1C.Cl 96.8, Cc1c(C)c2c(c(C)c1O)CCC(C)(C(=O)O)O2 (configuration not stated) [Trolox] 94.4, COc1ccccc1OCC(O)CO (configuration not stated) [Guaifenesin] 98, CC(F)(F)CN1CCOc2c(nn(-c3ccccc3Cl)c2-c2ccc(Cl)cc2)C1=O 93.5

test system: HCC1569; assay: H1.0 immunofluorescence intensity relative to DMSO (% of DMSO); higher = stronger H1.0 induction, active = 140 or more; conditions: concentration: 10 µM; 24 h
Method in brief: as §1

H1.0 immunofluorescence intensity, inactive:
O=C(/C=C/c1cccnc1)NCCCCC1CCN(C(=O)c2ccccc2)CC1 90.3, CCC12CCCN3CCc4c(n(c5ccccc45)C(O)(C(=O)OC)C1)C32 (configuration not stated) [Vincamine] 86.2, CC(C)NCC(O)COc1cccc2ccccc12 (stereo not drawn) [Propranolol S(-)] 101, CCCCCCCCCCCCCCCC(O)C(CO)NC(C)=O (configuration not stated) [C2 Dihydroceramide] 97, CCOC(=O)Oc1c(OC)cc(C(=O)OC2CC3CN4CCc5c([nH]c6cc(OC)ccc56)C4CC3C(C(=O)OC)C2OC)cc1OC (configuration not stated) [Syrosingopine] 105, COc1ccc(CC[C@H]2CCC[C@@H](CCc3ccc(OC)cc3)N2C[C@@H](O)CO)cc1.Cl 92.7, CCCn1cnc2c1c(=O)n(CCCCC(C)=O)c(=O)n2C [Propentofylline] 100, Cl.Cl.N=C(N)c1ccc(N)cc1 [4-Aminobenzamidine dihydrochloride] 94.1, CN1C(C)(C)CCCC1(C)C.O=C(O)C(O)C(O)C(=O)O [Pempidine tartrate] 99.4, CC#N.Nc1nc(Nc2ccc(S(N)(=O)=O)cc2)nn1C(=O)c1c(F)cccc1F [Aurora Kinase/Cdk Inhibitor] 83.7, COC(=O)CCc1ccc(OCC(O)CNC(C)C)cc1 (configuration not stated) [Esmolol] 91.9, O=C(O)/C=C/c1ccc(O)c(O)c1 [Caffeic acid] 96.2, OCc1cc(C(O)CNCCCCCCOCCCCc2ccccc2)ccc1O (configuration not stated) [Salmeterol] 132, O=C1CCC(N2C(=O)c3ccccc3C2=O)C(=O)N1 (racemic) 99.3, COc1cccc(/C=N/CC/N=C/c2cccc(OC)c2[O-])c1[O-].[Cl-].[Mn+2] 108, CC(C)CC(NC(=O)C(O)C(N)Cc1ccccc1)C(=O)O.Cl (configuration not stated) [Bestatin hydrochloride] 99.6, OCC1OC(Oc2ccc(O)cc2)C(O)C(O)C1O (configuration not stated) [Arbutin] 92.1, CC[N+](C)(C)Cc1ccccc1Br.Cc1ccc(S(=O)(=O)[O-])cc1 [Bretylium tosylate] 103, CCNC(=O)C1OC(n2cnc3c(NCc4ccccc4)ncnc32)C(O)C1O (configuration not stated) [N6-Benzyl-5'-N-ethylcarboxamidoadenosine] 114, Cl.NC(N)=NC(=O)Cc1c(Cl)cccc1Cl [Guanfacine.HCl] 107, CCCn1c(=O)c2[nH]c(-c3ccc(OCC(=O)NCCN)cc3)nc2n(CCC)c1=O [Xanthine amine congener] 110, CCCCCC=CCC=CCC=CCC=CCCCCCC(=O)O [Adrenic acid (22:4 n-6)] 99.9, CCCCCCCCCCCC=CC(C)(C)C=CCCCC(=O)O [7,7-Dimethyl-(5Z,8Z)-eicosadienoic acid] 92.2, CC(C)n1c(C=CC(O)CC(O)CC(=O)O)c(-c2ccc(F)cc2)c2ccccc21 (configuration not stated) [Fluvastatin] 103, CCN(CC)C(=O)C(C#N)=Cc1cc(O)c(O)c([N+](=O)[O-])c1 [Entacapone] 105, NC(=O)c1ncn(C2OC(CO)C(O)C2O)c1O (configuration not stated) [Mizoribine] 89.3, CCCCCC=CCC=CCCCCCCCC(=O)NCC(=O)O [N-Linoleoylglycine] 103, OC1c2ccccc2N=C2CCCN21 (configuration not stated) [Peganole] 91.1, O=C(CCCN1CCC(O)(c2cccc(C(F)(F)F)c2)CC1)c1ccc(F)cc1 [Trifluperidol] 102, Cc1nc2cc3nc(-c4cccs4)cnc3cc2n1C 94.7, O=C([O-])C=CC(O)c1ccc(Cl)cc1.[Na+] (configuration not stated) 92.9, CCCCCCCCCC(=O)NC(CN1CCOCC1)C(O)c1ccccc1 (racemic) 106, CC12C=CC(=O)C=C1CCC1C2C(=O)CC2(C)C1CCC2(O)C(=O)CO (configuration not stated) [Prednisone] 122, O=C1NC(=O)C(=Cc2ccc3c(c2)OC(F)(F)O3)S1 [PI 3-KbInhibitor II] 112, CCCCN1CCCC[C@H]1C(=O)Nc1c(C)cccc1C.Cl 108, Cc1c(C)c2c(c(C)c1O)CCC(C)(C(=O)O)O2 (configuration not stated) [Trolox] 91.3, COc1ccccc1OCC(O)CO (configuration not stated) [Guaifenesin] 116, Cn1c(=O)c(-c2c(Cl)cccc2Cl)cc2cnc(Nc3ccc(N4CCOCC4)cc3)nc21 88.3, CC(F)(F)CN1CCOc2c(nn(-c3ccccc3Cl)c2-c2ccc(Cl)cc2)C1=O 88.3

H1.0 immunofluorescence intensity, active:
CCOc1cc2ncnc(Nc3cccc(Br)c3)c2cc1OCC [Compound 56] 144
